This is an account of results in PubChem BioAssay (NCI).

About 83,000 compounds went through this panel and 20% of them were active in at least one assay; those are over-represented in the sample as a whole.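 Compound tested at a single concentration for 48 hours in 96-well plates; a percent growth value below 10 was scored as active.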 Values without a mark were called inactive. Calls of active or inactive are those of the source.

Assay in all cases: NCI-60 one-dose screen, 48 h (100 = growth as untreated, 0 = no growth, -100 = all killed)
Common to all, as to details: 10 µM unless noted

The subject of test [1] is SR leukemia.
In test [2] the test system is RPMI-8226 leukemia.
Test [3] deals with OVCAR-8 ovarian.
For test [4], the system named is OVCAR-5 ovarian.
The test system of test [5] is OVCAR-4 ovarian.
The subject of test [6] is SK-OV-3 ovarian.
The test system of test [7] is IGROV1 ovarian.
Test [8] deals with OVCAR-3 ovarian.
The subject of test [9] is HS 578T breast.
In test [10] the test system is NCI/ADR-RES ovarian.

Turning to `Cn1c(COC(=O)NCCc2ccccn2)nc2c(N3CCOCC3)nc(Cl)nc21`, the growth in test [1] is 3.5% (active); in [2], -22.7% (active); in test [3], 4.96% (active); in test [4] it was -65% (active); in test [5], -59.3% (active); in test [6], 90.3%. Besides, the growth in test [7] was -92.3% (active); in test [8], -88% (active); in test [9], -25% (active); in [10] it was 18.9%.

Regarding `COc1cc(NCCCN(CC(C)C)C2CCCC2)c2ncccc2c1`, the growth is 16.8% in test [1]; 35.5% in test [2]; 59.2% in test [3]; 96.3% in test [4]; 22.5% in [5]; 84.6% in test [6]. Further, the growth in test [7] was 50.6%; in test [8], 52.6%; in test [10] it was 71.8%.

`CC(C)(O)C1CCCN1C(=O)c1ccccc1I` (centres undefined): the growth in test [1] was 106%; in test [2], 92.6%; in [3] it was 109%; in [4], 87.3%; in test [5], 25.4%; in test [6] it was 89.8%. The growth is 87.6% in test [7], 92.5% in test [8], 85.7% in test [9] and 87.8% in test [10].

As for `COc1ccc(NC(=O)c2sc3nc(C)c(C(=O)c4ccc(OC)cc4)cc3c2N)cc1`, the growth in [1] is 7.62% (active); in [2], 41.3%; in test [3], 62.1%; in test [4], 72.6%; in [5], 61.7%; in test [6], 42.7%. Further, the growth in test [7] was 50.2%; in test [8] it was 25%; in test [9] it was 40.4%; in [10], 48.9%.

As to `COc1ccccc1-c1c(-c2ccc(Cl)cc2)c2cc3c(cc2[nH]c1=O)OCCO3`, the growth in [1] was 45.8%; in [2] it was -57.2% (active); in [3] it was 68.5%; in [4], 91.1%; in test [5] it was 68.5%; in test [6] it was 101%. Moreover, the growth in [7] was 77%; in test [8], 64.5%; in test [10], 72.3%.

`COc1cc(C2CC(c3cccc(Nc4ccncc4)c3)=NN2c2ccccc2)cc(OC)c1OC` (centres undefined): the growth was 2.93% (active) in [1]; 7.32% (active) in [2]; 66.6% in [3]; 89.3% in test [4]; 41.2% in test [5]; 74% in [6]. The growth in test [7] is 55%; in test [8], 56.2%; in test [9] it was 64.2%; in [10], 66.3%.

As to `CC(C)CCSc1nc(NNC(N)=O)c(C#N)c(-c2ccccc2)n1`, the growth in [1] is 105%; in test [2], 99.4%; in [3], 104%; in test [4] it was 97.8%; in [5] it was 113%; in test [6] it was 107%. Moreover, the growth was 103% in [7], 108% in test [8], 112% in test [9] and 102% in test [10].

Turning to `CC[N+](CC)(CCCC(C)[N+]1(Cc2ccccc2)C(C)=CC=C1C)Cc1ccccc1` (centres undefined), the growth in test [1] is 90.1%; in [2], 33.6%; in [3], 101%; in test [4], 88.1%; in test [5], 62.1%; in test [6], 101%. In addition, the growth in test [7] is 62.4%; in test [8], 64%; in test [10], 97.7%.

On to `C=C(C)[C@@H]1CC[C@]2(C(=O)N3CCN(C)CC3)CC[C@]3(C)[C@H](CC[C@@H]4[C@@]5(C)CCC(=O)C(C)(C)[C@@H]5CC[C@]43C)[C@@H]12`, for which the growth in [1] was -12.1% (active); in [2], 78.1%; in test [3] it was 87.1%; in [4], 92.5%; in [5], 83.5%; in test [6], 104%. Also, the growth was 89.2% in [7], 74% in test [8], 95.3% in test [9] and 74.6% in test [10].

In the case of `COc1ccc(-c2nn(Cc3ccccc3)c3c2-c2oncc2CC3)cc1OC`, the growth in test [1] was 63.2%; in test [2] it was 98.5%; in test [3], 89%; in test [4], 103%; in [5] it was 86.8%; in [6] it was 137%. Moreover, the values for the growth in test [7], in [8] and in test [10] were 124%, 113% and 82.6%, respectively.

For `O=S(=O)(NCCCNc1nccc(-c2c(-c3ccc(F)c(O)c3)nc3sccn23)n1)c1ccc(F)cc1`, the growth in test [1] was -7.44% (active); in [2], -47.7% (active); in test [3] it was -11.9% (active); in test [4], 24.4%; in test [5], 3.86% (active); in [6], 17.9%. In addition, the figures for the growth in test [7], in test [9] and in test [10] were 0.863% (active), 3.15% (active) and 48.2%, respectively.

For `COc1ccc(Cc2nc3cc(OC)c(OC)cc3c(=O)[nH]2)cc1`, the growth was 36.1% in test [1]; 52.6% in [2]; 73.5% in test [3]; 78.6% in test [4]; 105% in test [5]; 148% in [6]. Further, the growth was 65.7% in test [7], 78.9% in test [8], 77.5% in test [9] and 74.8% in test [10].

Take `Fc1ccc(C2CC(c3cccc(Nc4ccncc4)c3)=NN2c2cc(Cl)cc(Cl)c2)cc1` (centres undefined): the growth was 2.89% (active) in test [1]; 20.9% in test [2]; -18.3% (active) in [3]; 87.5% in [4]; 15.8% in [5]; 83.3% in [6]. For the same compound, the growth in test [7] is 25.1%; in test [9], 57.8%; in test [10], 64.3%.
